# Reference: paper PMC7862700, “An all-to-all approach to the identification of sequence-specific readers for epigenetic DNA modifications on cytosine”
# Tests used:
# Assay in all cases: DAPPL (digital affinity profiling via proximity ligation, sequencing); 10 mM Tris-HCl pH 7.5, 50 mM NaCl, 1 mM DTT, 4% glycerol, room temperature, 30 min; GST-TFs on glutathione beads, 16-mer random dsDNA library, 0.1% formaldehyde crosslink after washing; high values mean tight binding
# FEV = molecular target: T1, FEV (Homo sapiens, UniProt Q99581 1-238); conditions: protein: recombinant; tags: N-terminal GST; dsDNA, one strand shown
# T1 sequence: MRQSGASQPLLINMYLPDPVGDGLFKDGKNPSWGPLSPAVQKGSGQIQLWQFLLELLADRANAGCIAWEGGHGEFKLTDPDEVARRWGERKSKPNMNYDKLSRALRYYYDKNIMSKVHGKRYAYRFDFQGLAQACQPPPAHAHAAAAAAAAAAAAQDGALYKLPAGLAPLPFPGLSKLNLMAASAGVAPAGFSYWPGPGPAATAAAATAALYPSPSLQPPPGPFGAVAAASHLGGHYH
# Procedure, shortened: (§1)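 GST fusions of human transcription factors were expressed in yeast and captured with glutathione beads. Once given DNA barcodes and pooled alongside a tag-only sample, they were incubated for 30 min at room temperature with 200 nmole of a random double-stranded 16-mer DNA library in Tris/NaCl/DTT/glycerol buffer, then washed, crosslinked (0.1% formaldehyde), proximity-ligated, PCR-amplified and sequenced on an Illumina NextSeq500. The binding signal of each hexamer is its read frequency for a factor divided by its frequency for the tag-only sample.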
# ETV5 = ETV5 (Homo sapiens, UniProt P41161 1-510); conditions: protein: recombinant; tags: N-terminal GST; dsDNA, one strand shown
# ETV5, sequence (P41161 whole entry): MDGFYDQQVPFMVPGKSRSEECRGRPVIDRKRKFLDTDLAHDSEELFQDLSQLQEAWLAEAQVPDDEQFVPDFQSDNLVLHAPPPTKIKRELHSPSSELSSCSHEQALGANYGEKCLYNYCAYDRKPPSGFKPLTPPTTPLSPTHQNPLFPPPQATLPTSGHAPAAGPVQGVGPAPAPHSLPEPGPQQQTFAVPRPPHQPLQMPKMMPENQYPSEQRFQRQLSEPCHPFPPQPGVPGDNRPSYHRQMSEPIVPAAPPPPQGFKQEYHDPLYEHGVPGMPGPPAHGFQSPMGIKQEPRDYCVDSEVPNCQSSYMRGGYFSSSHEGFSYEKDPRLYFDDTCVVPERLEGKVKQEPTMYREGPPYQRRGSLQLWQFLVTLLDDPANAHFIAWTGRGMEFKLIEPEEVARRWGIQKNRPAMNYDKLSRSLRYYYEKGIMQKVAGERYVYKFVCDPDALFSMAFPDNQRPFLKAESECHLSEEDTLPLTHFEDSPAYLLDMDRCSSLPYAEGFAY
# Procedure, shortened: as §1
# HSF1 = HSF1 (Homo sapiens, UniProt Q00613 1-529); conditions: protein: recombinant; tags: N-terminal GST; chain copies: 3; dsDNA, one strand shown
# HSF1, sequence (Q00613 whole entry): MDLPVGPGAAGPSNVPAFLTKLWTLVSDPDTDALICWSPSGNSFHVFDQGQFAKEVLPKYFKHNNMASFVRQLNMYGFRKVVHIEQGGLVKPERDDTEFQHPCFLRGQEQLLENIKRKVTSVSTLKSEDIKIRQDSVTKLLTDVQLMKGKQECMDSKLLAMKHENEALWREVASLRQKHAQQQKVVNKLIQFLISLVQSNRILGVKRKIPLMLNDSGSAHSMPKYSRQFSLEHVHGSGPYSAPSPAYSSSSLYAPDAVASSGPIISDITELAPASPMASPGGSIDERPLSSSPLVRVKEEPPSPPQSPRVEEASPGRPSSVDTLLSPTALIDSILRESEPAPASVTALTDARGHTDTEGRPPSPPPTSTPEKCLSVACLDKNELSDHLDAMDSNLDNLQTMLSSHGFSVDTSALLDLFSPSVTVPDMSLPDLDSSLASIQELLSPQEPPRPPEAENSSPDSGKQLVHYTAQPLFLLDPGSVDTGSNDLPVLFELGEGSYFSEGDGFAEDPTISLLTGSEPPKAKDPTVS
# Procedure, shortened: as §1
# SPIC = molecular target: T2, SPIC (Homo sapiens, UniProt Q8N5J4 1-248); conditions: protein: recombinant; tags: N-terminal GST; dsDNA, one strand shown
# T2 sequence: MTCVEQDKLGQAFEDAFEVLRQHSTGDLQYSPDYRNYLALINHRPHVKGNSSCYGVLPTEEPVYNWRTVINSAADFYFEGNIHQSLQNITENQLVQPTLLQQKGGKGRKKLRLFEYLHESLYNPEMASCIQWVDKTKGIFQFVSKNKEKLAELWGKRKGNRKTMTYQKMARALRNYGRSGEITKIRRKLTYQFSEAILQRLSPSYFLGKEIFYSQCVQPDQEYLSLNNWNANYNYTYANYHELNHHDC
# Procedure, shortened: as §1
# ELF4 = ELF4 (Homo sapiens, UniProt Q99607 1-663); conditions: protein: recombinant; tags: N-terminal GST; dsDNA, one strand shown
# ELF4, sequence (Q99607 whole entry): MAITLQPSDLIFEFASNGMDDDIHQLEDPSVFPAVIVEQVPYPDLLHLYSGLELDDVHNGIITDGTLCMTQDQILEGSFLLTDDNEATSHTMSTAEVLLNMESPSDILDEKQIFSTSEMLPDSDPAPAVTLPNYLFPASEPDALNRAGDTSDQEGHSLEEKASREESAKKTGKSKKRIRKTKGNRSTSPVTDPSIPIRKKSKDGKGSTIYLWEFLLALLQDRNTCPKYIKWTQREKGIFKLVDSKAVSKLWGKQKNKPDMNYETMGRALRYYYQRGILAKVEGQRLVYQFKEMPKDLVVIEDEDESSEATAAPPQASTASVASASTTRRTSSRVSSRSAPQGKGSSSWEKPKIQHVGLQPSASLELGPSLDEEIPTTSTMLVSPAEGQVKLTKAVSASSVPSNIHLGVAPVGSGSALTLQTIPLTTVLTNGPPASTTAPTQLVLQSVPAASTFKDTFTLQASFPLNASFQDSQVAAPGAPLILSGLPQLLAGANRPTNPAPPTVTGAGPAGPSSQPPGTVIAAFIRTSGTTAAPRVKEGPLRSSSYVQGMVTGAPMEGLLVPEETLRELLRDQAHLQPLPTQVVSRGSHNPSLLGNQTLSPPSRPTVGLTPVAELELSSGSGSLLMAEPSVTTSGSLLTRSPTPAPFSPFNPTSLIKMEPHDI
# Procedure, shortened: as §1
# ELK4 = molecular target: T3, ELK4 (Homo sapiens, UniProt P28324-2 1-405); conditions: protein: recombinant; tags: N-terminal GST; dsDNA, one strand shown
# T3 sequence: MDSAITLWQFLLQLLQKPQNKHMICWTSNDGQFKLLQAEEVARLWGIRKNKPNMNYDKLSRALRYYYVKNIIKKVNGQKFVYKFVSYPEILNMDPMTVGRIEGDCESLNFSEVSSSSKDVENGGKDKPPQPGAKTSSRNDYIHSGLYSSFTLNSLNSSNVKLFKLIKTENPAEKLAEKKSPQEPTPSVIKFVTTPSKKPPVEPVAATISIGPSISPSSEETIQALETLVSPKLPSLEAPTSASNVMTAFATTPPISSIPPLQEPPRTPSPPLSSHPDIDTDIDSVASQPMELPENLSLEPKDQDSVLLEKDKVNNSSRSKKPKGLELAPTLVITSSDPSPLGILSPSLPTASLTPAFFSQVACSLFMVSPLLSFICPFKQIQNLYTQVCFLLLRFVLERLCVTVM
# Procedure, shortened: as §1
# ETV2 = molecular target: T4, ETV2 (Homo sapiens, UniProt O00321 1-342); conditions: protein: recombinant; tags: N-terminal GST; dsDNA, one strand shown
# T4 sequence: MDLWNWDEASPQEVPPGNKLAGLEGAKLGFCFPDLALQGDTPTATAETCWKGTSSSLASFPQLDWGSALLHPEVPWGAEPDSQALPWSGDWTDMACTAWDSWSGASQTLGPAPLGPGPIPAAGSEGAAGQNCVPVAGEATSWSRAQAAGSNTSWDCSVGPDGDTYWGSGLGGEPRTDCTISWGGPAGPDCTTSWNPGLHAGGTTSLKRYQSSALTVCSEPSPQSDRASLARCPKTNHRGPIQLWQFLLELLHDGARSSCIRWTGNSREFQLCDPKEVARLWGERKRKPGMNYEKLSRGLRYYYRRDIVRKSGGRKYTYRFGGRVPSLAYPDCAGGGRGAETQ
# Procedure, shortened: as §1
# ELF3 = molecular target: T5, ELF3 (Homo sapiens, UniProt P78545 1-371); conditions: protein: recombinant; tags: N-terminal GST; dsDNA, one strand shown
# T5 sequence: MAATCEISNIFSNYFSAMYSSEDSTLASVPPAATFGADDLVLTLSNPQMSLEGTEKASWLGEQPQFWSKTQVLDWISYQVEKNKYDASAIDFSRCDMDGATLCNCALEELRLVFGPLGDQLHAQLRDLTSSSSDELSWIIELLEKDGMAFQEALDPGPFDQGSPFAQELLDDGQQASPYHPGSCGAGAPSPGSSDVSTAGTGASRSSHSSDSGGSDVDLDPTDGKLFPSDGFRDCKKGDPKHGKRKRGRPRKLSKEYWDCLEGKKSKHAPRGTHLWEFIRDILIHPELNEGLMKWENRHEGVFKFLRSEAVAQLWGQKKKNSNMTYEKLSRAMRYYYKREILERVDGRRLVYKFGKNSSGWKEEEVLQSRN
# Procedure, shortened: as §1
# CRX = CRX (Homo sapiens, UniProt O43186 1-299); conditions: protein: recombinant; tags: N-terminal GST; dsDNA, one strand shown
# CRX, sequence (O43186 whole entry): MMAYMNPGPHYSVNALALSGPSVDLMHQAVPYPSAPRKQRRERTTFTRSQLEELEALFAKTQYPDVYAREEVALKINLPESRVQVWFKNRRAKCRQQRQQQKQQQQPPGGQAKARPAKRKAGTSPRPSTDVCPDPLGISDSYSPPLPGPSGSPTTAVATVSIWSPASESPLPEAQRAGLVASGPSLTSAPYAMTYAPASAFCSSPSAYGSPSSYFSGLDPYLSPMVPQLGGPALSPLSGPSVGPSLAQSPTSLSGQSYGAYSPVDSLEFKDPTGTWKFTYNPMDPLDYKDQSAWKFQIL
# Procedure, shortened: as §1
# ETV1 = ETV1 (Homo sapiens, UniProt P50549 1-477); conditions: protein: recombinant; tags: N-terminal GST; dsDNA, one strand shown
# ETV1, sequence (P50549 whole entry): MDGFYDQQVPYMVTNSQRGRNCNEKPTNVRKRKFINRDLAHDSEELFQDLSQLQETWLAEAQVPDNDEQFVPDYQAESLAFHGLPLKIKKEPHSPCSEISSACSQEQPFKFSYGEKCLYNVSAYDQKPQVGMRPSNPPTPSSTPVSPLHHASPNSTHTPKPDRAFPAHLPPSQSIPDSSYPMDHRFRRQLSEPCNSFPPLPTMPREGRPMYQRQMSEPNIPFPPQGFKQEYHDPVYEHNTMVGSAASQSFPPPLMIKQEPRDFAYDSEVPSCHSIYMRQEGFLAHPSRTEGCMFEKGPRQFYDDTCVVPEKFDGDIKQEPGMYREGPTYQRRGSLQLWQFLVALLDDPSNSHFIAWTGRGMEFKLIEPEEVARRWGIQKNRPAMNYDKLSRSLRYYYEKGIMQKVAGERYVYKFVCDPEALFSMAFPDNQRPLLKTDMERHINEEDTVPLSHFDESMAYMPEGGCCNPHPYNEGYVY
# Procedure, shortened: as §1
sequence,measurement,setting,value
TTATTC,binding signal,FEV,"1.39 fold enrichment (6-mer frequency, TF over GST control)"
same,binding signal,ETV5,"1.33 fold enrichment (6-mer frequency, TF over GST control)"
same,binding signal,HSF1,"2.13 fold enrichment (6-mer frequency, TF over GST control)"
same,binding signal,SPIC,"1.45 fold enrichment (6-mer frequency, TF over GST control)"
same,binding signal,ELF4,"1.41 fold enrichment (6-mer frequency, TF over GST control)"
same,binding signal,ELK4,"1.31 fold enrichment (6-mer frequency, TF over GST control)"
same,binding signal,ETV2,"1.54 fold enrichment (6-mer frequency, TF over GST control)"
same,binding signal,ELF3,"1.24 fold enrichment (6-mer frequency, TF over GST control)"
same,binding signal,CRX,"2.37 fold enrichment (6-mer frequency, TF over GST control)"
same,binding signal,ETV1,"1.36 fold enrichment (6-mer frequency, TF over GST control)"
